# Assay outcomes deposited in PubChem BioAssay by National Center for Advancing Translational Sciences (NCATS).
# Methyltransferases: Primary Screen for Target Class Profiling of Small Molecule Inhibitors of Methyltransferases. purified enzyme, MTase-Glo SAH luminescence; hits give low values. calls only at 40 µM. 25,000 tested, 3.9% active; call rule not given here
#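 Each enzyme was reacted with SAM and its substrate, with compounds tested once at 40 uM; SAH formed was read by MTase-Glo luminescence.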
# Numbers without * were called inactive; i = inactive; + = active, no number; ! = repeats disagree. The sample as a whole holds a higher share of hits than the screen did. On the % scale 0 is the no-effect control and ±100 the full control effect.
SMILES,Methyltransferases
CCOC(=O)c1cccc(Nc2cc(C)nc3ccc(C)cc23)c1,+
Cc1ccc(CN2C(=O)c3ccc(-c4ccco4)n3CC2(C)C(=O)NC2CCC(C)CC2)cc1 (stereo not drawn),i
CCOc1ccc(CCN2C(=O)c3c(C(=O)OC)ncn3CC2(C)C(=O)NC2CCCCCC2)cc1 (stereo not drawn),i
CCc1cc2c(cc3n2CC(C)(C(=O)NC2CCC(C)CC2)N(CCC(C)C)C3=O)s1 (stereo not drawn),i
N#Cc1cnc2cnc(NCc3cccnc3)cc2c1Nc1ccc(F)c(Cl)c1,+
O=C(Nc1ccn(Cc2ccc(O)cc2C(F)(F)F)n1)c1c(F)cccc1F,i
COc1ccccc1NC(=O)CSc1nnc2n(Cc3ccc(C)cc3)c(=O)c3ccccc3n12,i
COc1ccc(CN2C(=O)c3cc4oc(C)cc4n3CC2(C(=O)NC2CCCCCC2)c2ccccc2)cc1 (stereo not drawn),i
C=CC(=O)N1CCC[C@@H](n2nc(-c3cccc(C(=O)Nc4ccc(C(C)C)c(C)c4)c3)c3c(N)ncnc32)C1,i
COc1cc(/C=C/c2cn(-c3ccc(C(=O)O)cc3)nc2/C=C/c2ccc(O)c(OC)c2)ccc1O,+
CCCC1c2ccc(C)n2CCN1C(=O)Nc1ccc(C)cc1 (stereo not drawn),i
COCCCN1C(=O)c2cc(-c3ccccc3)nn2CC1(C)C(=O)NCc1ccccc1 (stereo not drawn),i
Cn1c(=O)n(C)c2cc(S(=O)(=O)Nc3ccc(Br)cc3)ccc21,i
O=c1cc(-c2ccc(O)c(O)c2)oc2cc(O)cc(O)c12,i
O=C(CSc1nnc2n(CCc3ccccc3)c(=O)c3ccccc3n12)Nc1ccccc1F,i
COc1ccc(CCNc2nc3c(-c4ccccc4)nnn3c3ccccc23)cc1OC,i
CCCn1c(=O)c2ccc(C(=O)NC(C)CC)cc2n2c(=O)n(Cc3ccccc3)nc12 (stereo not drawn),i
C=C1C(=O)O[C@H]2CC(=C)[C@H]3CC[C@@](C)(O)[C@@H]3CC12 (stereo partly drawn),+
CC1(C(=O)NC2CCCCCCC2)Cc2ccccc2C(=O)N1Cc1cccs1 (stereo not drawn),i
OCCN1CCN(c2ccc(-c3nc(-c4cccc(C(F)(F)F)c4)no3)cn2)CC1,i
CCCN1C(=O)c2cc(C(=O)N3CCN(c4ccccc4F)CC3)nn2CC1(C)C(=O)NC1CCCC1 (stereo not drawn),i
CC(C)N(CCC(=O)c1ccc2ccccc2c1)Cc1ccccc1,+!
NC(=O)c1cccc2[nH]c(-c3ccc([C@H]4CCCN4)cc3F)nc12,+
CC(CN1C(=O)c2cc3sccc3n2CC1(C)C(=O)NC1CCCCC1)c1ccccc1 (stereo not drawn),i
COc1ccc(CNC(=O)C2(C)Cn3cnc(C(=O)Nc4ccc(F)cc4Cl)c3C(=O)N2C2CC2)cc1 (stereo not drawn),i
SMILES,Methyltransferases
O=C(CCn1ccc2cc(S(=O)(=O)N3CCCCC3)ccc21)NCc1ccc2c(c1)OCO2,i
CCOC(=O)c1cc2n(n1)CC(C)(C(=O)NCc1ccc(F)cc1)N(c1ccc(F)cc1)C2=O (stereo not drawn),i
C=CCn1c(=O)c2ccc(C(=O)NC(C)C)cc2n2c(=O)n(CC(=O)Nc3cccc(CC)c3)nc12,i
O=C1NC(=O)/C(=C/c2ccc(-c3ccc(F)cc3O)o2)S1,+
COc1ccccc1N1CCN(CCCCN2C(=O)c3ccccc3C2=O)CC1,i
COc1ccc(N2CCN(C(=O)c3cccc(Nc4nc5ccccc5n5nnnc45)c3)CC2)cc1,i
Cc1nnc(N2CCC3(CCC(=O)N(CCCN(C)C)C3)CC2)c2ccccc12,i
COc1cccc(N2CCN(S(=O)(=O)c3cccc(-c4nc(-c5ccccc5)no4)c3)CC2)c1,i
Cc1cc(=O)oc2cc(NC(=O)[C@H](CCC(=O)O)NC(=O)[C@H](CC(C)C)NC(=O)[C@H](CC(C)C)NC(=O)OCc3ccccc3)ccc12,+
Cc1ccc(C(=O)Cn2nc3n(C(C)C)c(=O)c4ccc(C(=O)NCC(C)C)cc4n3c2=O)cc1,i
O=C(OC[C@H]1O[C@H](O[C@H]2CO[C@H](CO)[C@@H](O)[C@@H]2O)[C@H](O)[C@@H](O)[C@H]1O)c1ccccc1,i
CCOC(=O)c1cc2n(n1)CC(C)(C(=O)NCc1ccc(F)cc1)N(c1ccc(C)cc1C)C2=O (stereo not drawn),i
CCOCCCNC(=O)c1cc2c(=O)[nH]c(-c3ccccc3)cn2n1,i
O=C(NCC1CC1)C1CCc2ncc(-c3ccc(F)cc3)n2C1 (stereo not drawn),i
CCCn1c(=O)c2ccc(C(=O)NC3CCCC3)cc2n2c(=O)n(CC(=O)Nc3cccc(C)c3)nc12,i
Cc1[nH]c(=O)c(C#N)cc1-c1ccc2nccn2c1,+
CCN1C(=O)c2cc(C(=O)NCCCOC)nn2CC1(C)C(=O)NC1CCCC1 (stereo not drawn),i
COc1ccc2cc3n(c2c1)CC(C)(C(=O)NC1CCCCC1)N(CCCN1CCCCC1)C3=O (stereo not drawn),i
COc1cc2ncnc(Nc3cccc(Cl)c3)c2cc1OC,+
CC1(C)C2CCC1(C)C(OC(=O)C(O)(CC(=O)O)CC(=O)O)C2 (stereo not drawn),+
CCCn1c(=O)c2ccc(C(=O)NC3CCCC3)cc2n2c(=O)n(CC(=O)Nc3cccc(F)c3)nc12,i
COC(=O)c1cc(COc2ccc3c(-c4ccccc4)cc(=O)oc3c2C)c(C)o1,i
CCC1c2ccc(C)n2CCN1C(=O)Nc1ccc(OC)cc1OC (stereo not drawn),i
Cc1nn(-c2ccccc2)c2c1C(C)N(C1CCN([S+](=O)([O-])c3c(C)noc3C)C1)C2=O (stereo not drawn),i
CC1CCN(C(=O)Cn2c(=O)oc3cc(S(=O)(=O)N4CCCCC4C)ccc32)CC1 (stereo not drawn),i
SMILES,Methyltransferases
O=C(Cn1ccc2cc(S(=O)(=O)N3CCCCC3)ccc21)N1CCN(c2ccccn2)CC1,i
O=C(Nc1ncc([N+](=O)[O-])s1)c1ccccc1O,i
Cc1ccc(NC(=O)CCc2nnc3n(CCCOC(C)C)c(=O)c4ccccc4n23)cc1C,i
Cc1ccc(Cn2c(=O)c3ccccc3n3c(=O)n(Cc4cccc(C)c4)nc23)cc1,i
CCc1ccc(NC(=O)CSc2nnc3n(Cc4ccc(F)cc4)c(=O)c4ccccc4n23)cc1,i
CCOc1ccc(C(=O)Cn2nc3n(C(C)C)c(=O)c4ccc(C(=O)NCC(C)C)cc4n3c2=O)cc1,i
COC(=O)c1ncn2c1C(=O)N(Cc1cccc(C)c1)C(C)(C(=O)NC1CCCCCC1)C2 (stereo not drawn),i
CC(C)NC(=O)c1ccc2c(=O)n(C(C)C)c3nn(CC(=O)NCc4ccccc4Cl)c(=O)n3c2c1,i
Cc1ccc(C)c(N2CCN(C(=O)CN(C)S(=O)(=O)c3ccc4[nH]c5c(c4c3)CCCC5)CC2)c1,i
CC(C)CCN1C[C@@H]2C[C@H]1C(=O)N(Cc1cccnc1)c1ccccc1O2,i
COc1ccc(CN2C(=O)c3cc4sccc4n3CC2(C)C(=O)NC2CCCC(C)C2C)cc1 (stereo not drawn),i
Nc1ncnc2c1c(-c1cnc3[nH]ccc3c1)nn2C1CCCC1,+
Cc1cc(Cl)ccc1N1C(=O)CSc2c(c3ccccc3n2C)C1C(=O)NCc1ccccc1 (stereo not drawn),i
